Here are results for 20 compounds from PubChem BioAssay.

A short description of experiment [1]: antimalarial activity against Dd2 strain (AID 2302;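 active = growth inhibition above 50% at the single 2 µM test dose, taken to imply half-maximal potency below 2 µM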;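 note: 0% = DMSO untreated growth and 100% = chloroquine plus artemisinin killed control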). Particulars: P. falciparum Dd2 in RBCs, LDH growth readout, 72 h; at 2 µM; stronger effect = higher value.
Experiment [2] is described as follows: HepG2 cytotoxicity, primary screen, cytotoxicity control for P. falciparum antimalarial project, cell-based, ATP luminescence (AID 2303;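 active = inhibition above 50%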;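 note: 0% = DMSO wells and 100% = digitonin-killed cells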). Particulars: HepG2 viability, 24-48 h, at 10 µM, stronger effect = higher value.
Experiment [3] concerns the target L-lactate dehydrogenase (Plasmodium falciparum (isolate CDC / Honduras)) (UniProt Q27743). The experiment is described as follows: PfLDH activity inhibition – cell lysate, 3D7 strain, counter-screen for P. falciparum growth inhibition project (AID 2304).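 Note: 0% = vehicle and 100% = reference inhibitor.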 Particulars: P. falciparum 3D7 crude extract, LDH APAD/NBT absorbance; at 2 µM; stronger effect = higher value. (In general: A counterscreen serves to expose hits that act by an unwanted route or on another target.)

Experiment [4] in a line: inhibition of 3D7 malaria parasite growth – strain 3D7 (AID 2306).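 Note: 0% = DMSO wells and 100% = chloroquine plus artemisinin control wells.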 Particulars: P. falciparum 3D7 erythrocytic growth, LDH absorbance, 72 h; at 2 µM; stronger effect = higher value.
Experiment [5] has as its target Calcium-dependent protein kinase 1 (Plasmodium falciparum (isolate 3D7)) (UniProt P62344). Briefly: PfCDPK1 kinase inhibitors, biochemical, TCAMS library (AID 1159585; cut-off not given, nearly all actives have IC50 up to about 0.98 µM;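 note: inhibitors leave more ATP so luminescence rises with inhibition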). As to conditions: recombinant PfCDPK1, Kinase-Glo ATP depletion luminescence. (In Kinase-Glo more light means more ATP remaining.)
The target of experiment [6] is Plasmodium falciparum protein kinase 6 (PK6, PF3D7_1337100) (UniProt Q8IDW1). The experiment is described as follows: PfPK6 kinase inhibitors, biochemical, TCAMS library (AID 1159586). Particulars: recombinant PfPK6, Kinase-Glo ATP depletion luminescence.
For experiment [7], the target named is Protein kinase 7 (PK7), Plasmodium falciparum 3D7 (PF3D7_0213400) (UniProt Q7YTF7). Briefly: inhibition of Plasmodium PK7 catalytic activity – biochemical, TCAMS antimalarial set, Kinase-Glo luminescence (AID 1159587). As to conditions: recombinant PfPK7, Kinase-Glo ATP depletion luminescence.
Experiment [8] deals with Calcium-dependent protein kinase 4 (Plasmodium falciparum (isolate 3D7)) (UniProt Q8IBS5). Briefly: PfCDPK4 kinase inhibitors, biochemical, TCAMS library (AID 1159588; cut-off not given, nearly all actives have IC50 up to about 0.91 µM). As to conditions: recombinant PfCDPK4, Kinase-Glo ATP depletion luminescence.

Molecules are shown by their SMILES. A number with no mark means an inactive call. For some of these results: Potency and affinity values are given separately. Active and inactive are the calls of the source. Unless noted, the rule behind the calls is not given here.

Chain of L-lactate dehydrogenase (Plasmodium falciparum (isolate CDC / Honduras)) (Q27743 whole entry, looked up): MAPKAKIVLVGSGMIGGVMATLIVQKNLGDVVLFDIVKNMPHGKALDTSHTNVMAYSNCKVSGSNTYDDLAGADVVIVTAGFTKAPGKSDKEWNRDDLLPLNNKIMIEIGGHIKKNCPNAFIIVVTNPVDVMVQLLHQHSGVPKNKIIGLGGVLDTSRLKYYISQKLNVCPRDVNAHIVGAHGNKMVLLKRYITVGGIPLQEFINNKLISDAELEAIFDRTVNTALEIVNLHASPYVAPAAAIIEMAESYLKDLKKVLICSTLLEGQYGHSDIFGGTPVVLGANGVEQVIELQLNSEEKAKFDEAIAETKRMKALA
Chain of Plasmodium falciparum protein kinase 6 (PK6, PF3D7_1337100) (Q8IDW1 1-305): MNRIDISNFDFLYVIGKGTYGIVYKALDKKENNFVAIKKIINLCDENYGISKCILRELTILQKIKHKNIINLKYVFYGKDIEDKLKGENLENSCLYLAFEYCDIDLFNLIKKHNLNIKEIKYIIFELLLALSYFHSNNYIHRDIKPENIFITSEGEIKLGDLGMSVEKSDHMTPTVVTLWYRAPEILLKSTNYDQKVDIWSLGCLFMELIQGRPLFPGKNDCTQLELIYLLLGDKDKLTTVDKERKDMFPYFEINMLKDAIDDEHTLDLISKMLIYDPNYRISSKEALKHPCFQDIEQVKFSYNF
Chain of Protein kinase 7 (PK7), Plasmodium falciparum 3D7 (PF3D7_0213400) (Q7YTF7 1-343): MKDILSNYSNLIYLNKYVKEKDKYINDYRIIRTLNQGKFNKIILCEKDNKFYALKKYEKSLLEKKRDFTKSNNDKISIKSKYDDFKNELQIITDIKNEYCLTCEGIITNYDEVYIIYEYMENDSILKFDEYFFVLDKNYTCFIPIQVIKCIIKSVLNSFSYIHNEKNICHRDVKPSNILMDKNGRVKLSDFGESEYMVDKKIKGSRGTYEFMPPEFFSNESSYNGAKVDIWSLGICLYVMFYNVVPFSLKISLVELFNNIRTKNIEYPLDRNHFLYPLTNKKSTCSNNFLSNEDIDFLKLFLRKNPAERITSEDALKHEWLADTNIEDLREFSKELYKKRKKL
Chain of Calcium-dependent protein kinase 1 (Plasmodium falciparum (isolate 3D7)) (P62344 whole entry, looked up): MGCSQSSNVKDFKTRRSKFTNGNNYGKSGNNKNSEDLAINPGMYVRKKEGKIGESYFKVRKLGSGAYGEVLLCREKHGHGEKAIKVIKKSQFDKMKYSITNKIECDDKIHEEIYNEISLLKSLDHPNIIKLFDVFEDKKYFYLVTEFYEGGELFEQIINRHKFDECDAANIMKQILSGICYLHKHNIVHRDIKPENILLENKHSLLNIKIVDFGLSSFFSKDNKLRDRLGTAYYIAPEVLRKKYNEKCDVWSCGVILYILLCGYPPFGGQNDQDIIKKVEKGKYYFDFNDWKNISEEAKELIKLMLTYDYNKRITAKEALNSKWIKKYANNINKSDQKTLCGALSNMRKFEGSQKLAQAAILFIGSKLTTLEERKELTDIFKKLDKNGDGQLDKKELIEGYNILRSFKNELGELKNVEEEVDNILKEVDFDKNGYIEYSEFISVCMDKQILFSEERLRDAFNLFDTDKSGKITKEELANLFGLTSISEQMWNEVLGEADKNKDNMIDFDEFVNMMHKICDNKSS
Chain of Calcium-dependent protein kinase 4 (Plasmodium falciparum (isolate 3D7)) (Q8IBS5 whole entry, looked up): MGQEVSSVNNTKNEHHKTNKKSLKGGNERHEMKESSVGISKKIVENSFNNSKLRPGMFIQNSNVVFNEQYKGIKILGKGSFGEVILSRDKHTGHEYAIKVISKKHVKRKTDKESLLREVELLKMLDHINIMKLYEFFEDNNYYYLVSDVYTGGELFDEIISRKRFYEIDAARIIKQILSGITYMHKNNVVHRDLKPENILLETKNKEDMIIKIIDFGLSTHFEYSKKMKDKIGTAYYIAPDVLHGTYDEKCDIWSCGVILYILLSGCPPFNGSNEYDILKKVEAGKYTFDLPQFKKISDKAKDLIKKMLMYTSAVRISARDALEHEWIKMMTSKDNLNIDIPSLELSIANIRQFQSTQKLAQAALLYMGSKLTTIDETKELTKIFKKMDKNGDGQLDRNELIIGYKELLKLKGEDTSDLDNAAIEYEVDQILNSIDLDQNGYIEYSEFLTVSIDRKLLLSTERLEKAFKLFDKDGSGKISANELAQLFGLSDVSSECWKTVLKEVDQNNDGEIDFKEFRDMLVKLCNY

As for `Fc1cc(Cl)ccc1Nc1ccnc2cc(-c3ccc(CN4CCOCC4)o3)ccc12`, the growth inhibition in experiment [1] was 98% (active); in experiment [4] it was 99% (active). In addition, the figures for the inhibition in experiment [2] and in experiment [3] were 33% and 0%, respectively. Further, the outcome in experiment [5], in experiment [6], in experiment [7] and in experiment [8] was inactive.

As for `CCC(C)Oc1ccc2nc(N)nc(N)c2c1Cl` (stereo not given), the growth inhibition is -1% in experiment [1] and 96% (active) in experiment [4]. In addition, the inhibition – broadly, the drop in the measured response relative to a control, in per cent – in experiment [2] is 57% (active); in experiment [3], -2%. Moreover, the outcome in experiment [5], in experiment [6], in experiment [7] and in experiment [8] was inactive.

With `CCC(CO)NCC(O)Cn1c2ccc(Cl)cc2c2cc(Cl)ccc21` (stereo not given), the growth inhibition in experiment [1] was 88% (active); in experiment [4], 96% (active). Further, the inhibition in experiment [2] is 11%; in experiment [3], -2%. Moreover, the outcome in experiment [5], in experiment [6], in experiment [7] and in experiment [8] was inactive.

Take `CCCN(CC1CC1)c1ncc(-c2cccc(CNCc3ccccc3O)c2)cn1`: the growth inhibition in experiment [1] is 98% (active); in experiment [4], 97% (active). In addition, the inhibition in experiment [2] was 15%; in experiment [3], -8%. The outcome in experiment [5], in experiment [6], in experiment [7] and in experiment [8] was inactive.

As to `O=c1ccccn1CCCC1CCCCN1` (stereo not given), the growth inhibition was -1% in experiment [1] and 96% (active) in experiment [4]. In addition, the results for the inhibition in experiment [2] and in experiment [3] were -1% and 0%, respectively. Moreover, the outcome in experiment [5], in experiment [6], in experiment [7] and in experiment [8] was inactive.

With `CCCCCC(=O)NCC(NCCCNc1cc(=O)c2ccccc2[nH]1)c1cc(Br)cc(Br)c1` (stereo not given), the growth inhibition in experiment [1] was 66% (active); in experiment [4], 96% (active). Further, the inhibition in experiment [2] was -1%; in experiment [3], -8%. Besides, the result in experiment [5], in experiment [6], in experiment [7] and in experiment [8] was inactive.

For `COc1ccc(NC(=O)Nc2cccc(-c3cccc(-c4nc5c(C)cccc5[nH]4)c3)c2)cc1`, the growth inhibition in experiment [1] was 43%; in experiment [4], 101% (active). For the same compound, the inhibition in experiment [2] was -1%; in experiment [3] it was 2%. For the same compound, the outcome in experiment [5], in experiment [6], in experiment [7] and in experiment [8] was inactive.

In the case of `CC1CCCN(c2ccc(NC(=O)c3cccs3)cc2[N+](=O)[O-])C1` (stereo not given), the growth inhibition in experiment [1] and in experiment [4] was 96% (active) throughout. Besides, the inhibition in experiment [2] was 14%; in experiment [3] it was -2%. Also, the result in experiment [5], in experiment [6], in experiment [7] and in experiment [8] was inactive.

`CC(=O)c1c[nH]c(C(=O)Nc2ccc(-c3cn4ccccc4n3)cc2)c1`: the growth inhibition in experiment [1] was 95% (active); in experiment [4] it was 98% (active). In addition, the inhibition was 20% in experiment [2] and 4% in experiment [3]. Further, the result in experiment [5], in experiment [6], in experiment [7] and in experiment [8] was inactive.

On to `CCOC(=O)c1cc(C(=O)NCCCCN2CCC(c3ccc(CC)cc3OCC)CC2)ccc1-c1ccc(C(F)(F)F)cc1`, for which the growth inhibition is 71% (active) in experiment [1] and 99% (active) in experiment [4]. Also, the inhibition in experiment [2] is 74% (active); in experiment [3], -1%. The result in experiment [5], in experiment [6], in experiment [7] and in experiment [8] was inactive.

In the case of `COc1cc2nc(NCCc3ccccc3)nc(NCc3cnn(C)c3C)c2cc1OC`, the growth inhibition is 94% (active) in experiment [1] and 99% (active) in experiment [4]. In addition, the inhibition in experiment [2] is 13%; in experiment [3], 0%. Further, the outcome in experiment [5], in experiment [6], in experiment [7] and in experiment [8] was inactive.

`CC(C)(C)C(=O)Nc1ccc(N2CCN(C(c3ccccc3)c3ccccc3)CC2)c(Cl)c1`: the results for the growth inhibition in experiment [1] and in experiment [4] were 94% (active) and 92% (active), respectively. Further, the results for the inhibition in experiment [2] and in experiment [3] were -13% and 0%, respectively. Also, the result in experiment [5], in experiment [6], in experiment [7] and in experiment [8] was inactive.

On to `CCOC(=O)c1ccc(NC(=O)N[C@@H](Cc2ccccc2)C(=O)NC2CCN(Cc3ccc(OCCCN(C)C)cc3)C2)cc1` (stereo not given in full), for which the growth inhibition was 8% in experiment [1] and 91% (active) in experiment [4]. The inhibition in experiment [2] is 5%; in experiment [3], 0%. The outcome in experiment [5], in experiment [6], in experiment [7] and in experiment [8] was inactive.

As for `CCc1cn(C)c2c(N3CCCC3=O)cc(C(=O)N[C@@H](Cc3ccccc3)[C@H](O)CNC(C)(C)c3cccc(C(F)(F)F)c3)cc12`, the growth inhibition in experiment [1] and in experiment [4] was 97% (active) each time. Also, the inhibition is 22% in experiment [2] and 0% in experiment [3]. In addition, the outcome in experiment [5], in experiment [6], in experiment [7] and in experiment [8] was inactive.

Regarding `O=C(Cc1cccc(O)c1)NCC(Cc1ccc(O)cc1)c1ccccc1` (stereo not given), the growth inhibition was 97% (active) in experiment [1] and 91% (active) in experiment [4]. In addition, the inhibition in experiment [2] was -1%; in experiment [3], 3%. Moreover, the outcome in experiment [5], in experiment [6], in experiment [7] and in experiment [8] was inactive.

With `Cn1ncc2ccc(Nc3nccc(-c4ccc5c(c4)c(N)nn5C)n3)cc21`, the growth inhibition was 96% (active) in experiment [1] and 99% (active) in experiment [4]. The results for the inhibition in experiment [2] and in experiment [3] were 48% and -2%, respectively. For the same compound, the outcome in experiment [5], in experiment [6], in experiment [7] and in experiment [8] was inactive.

`CCCCCCN(CCCCCC)CCCCNc1c2ccc(Cl)cc2nc2ccc(OC)cc12`: the growth inhibition was 94% (active) in experiment [1] and 100% (active) in experiment [4]. For the same compound, the figures for the inhibition in experiment [2] and in experiment [3] were 65% (active) and 1%, respectively. For the same compound, the outcome in experiment [5], in experiment [6], in experiment [7] and in experiment [8] was inactive.

`Cc1cc(OCC2CCN(c3ncc(C(=O)Nc4ccccc4)cc3Cl)CC2)ccc1F`: the growth inhibition in experiment [1] is 87% (active); in experiment [4], 91% (active). Also, the inhibition in experiment [2] is 27%; in experiment [3] it was -2%. Moreover, the outcome in experiment [5], in experiment [6], in experiment [7] and in experiment [8] was inactive.

For the compound `COc1ccc(CCn2c(=N)c(C(=O)NCc3ccccc3)cc3c(=O)n4cccc(C)c4nc32)cc1`, the growth inhibition in experiment [1] was 37%; in experiment [4], 102% (active). The figures for the inhibition in experiment [2] and in experiment [3] were 29% and -3%, respectively. For the same compound, the outcome in experiment [5], in experiment [6], in experiment [7] and in experiment [8] was inactive.

In the case of `COc1ccc(C(=O)Nc2cc(Br)c3c(c2)CNCC3)cc1Br`, the growth inhibition in experiment [1] is 8%; in experiment [4], 97% (active). The inhibition is 25% in experiment [2] and 7% in experiment [3]. The outcome in experiment [5], in experiment [6], in experiment [7] and in experiment [8] was inactive.
